Assay results from PubChem BioAssay (Tox21).
Records with an inconclusive call do not appear. Active and inactive are the calls of the source. Unless noted, calls follow the shape of the dose curve; as a rule, active = well fitted curve in the direction sought with a large enough effect in the repeat runs; inconclusive = weak or mixed curves; inactive = no such curve, though single readings can be large; an effect the other way counts as inactive or inconclusive.

Key:
[1] = qHTS assay to identify small molecule antagonists of the vitamin D receptor (VDR) signaling pathway - cell viability counter screen (AID 743225); also: nearly all actives have a fitted effect of over 50% in size
How it was run: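 Cytotoxicity toward the VDR-bla HEK 293T line was scored by ATP-based CellTiter-Glo luminescence, read in the wells already used for the beta-lactamase readout after 16 h compound treatment under 3 nM 1-alpha,25-dihydroxyvitamin D3 stimulation.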

[2] = qHTS assay to identify small molecule agonists of the NFkB signaling pathway - cell viability counter screen (AID 1159515; calls by dose curve; also: series mostly up to about 61 µM; nearly all actives have a fitted effect of over 55% in size)
How it was run: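 Luminescence from CellTiter-Glo (30 min, room temperature) gives viability, measured in the same wells as the beta-lactamase reporter read. Cells were NFkB-bla ME-180, 2,000 per well, treated 5 hr with compounds.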

[3] = qHTS assay to identify small molecule agonists of the endoplasmic reticulum stress response signaling pathway (AID 1159516; active = well fitted activation curve with a large enough effect in the signal ratio in the repeat runs, not every such curve was filed as active; the % refers to the signal ratio)
How it was run: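 Read-out is beta-lactamase cleavage of a FRET substrate (405 nm excitation; 460 and 530 nm emissions) in ESRE-bla HeLa cells after a 5 hr compound exposure at 37 C. Substrate incubation ran 2 hr at room temperature.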

[4] = qHTS assay to identify small molecule agonists of the endoplasmic reticulum stress response signaling pathway - cell viability counter screen (AID 1159517; calls by dose curve;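 also: HeLa cells carrying an ER stress response element beta-lactamase reporter; series mostly up to about 61 µM; nearly all actives have a fitted effect of over 50% in size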)
How it was run: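 Counter-screen wells were identical to the reporter wells. Cells were plated at 1,500 per well and dosed for 5 hr, then read for luminescence 30 min after CellTiter-Glo addition.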

[5] = qHTS assay to identify small molecule antagonists of the retinoid-related orphan receptor gamma (ROR-gamma) signaling pathway - cell viability counter screen (AID 1159520); also: nearly all actives have a fitted effect of over 50% in size
How it was run: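 Tet-on ROR gamma CHO cells were given compounds for 2 hr, then doxycycline hyclate at 1 uM final, and incubated 16 hr at 37 C. Viability was measured as ATP content by CellTiter-Glo luminescence.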

[6] = target: Nuclear receptor ROR-gamma (Homo sapiens) (UniProt P51449); assay: qHTS assay to identify small molecule antagonists of the retinoid-related orphan receptor gamma (ROR-gamma) signaling pathway (AID 1159521;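 also: CHO cells with doxycycline inducible ROR-gamma driving an RORE luciferase reporter; top concentration of the series differs between compounds; nearly all actives have a fitted effect of over 50% in size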)
How it was run: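 Readout: ONE-Glo luciferase luminescence, 30 min at room temperature. System: Tet-on RORγ CHO, RORE-LUC. Sequence: compound 2 h, doxycycline 1 uM final, 16 h at 37 C.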

[7] = qHTS assay to identify small molecule agonists of the AP-1 signaling pathway - cell viability counter screen (AID 1159525; calls by dose curve; also: nearly all actives have a fitted effect of over 55% in size)
How it was run: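 AP-1-bla ME-180 cells in Opti-MEM with 0.5% dialyzed FBS, compound exposure 5 h at 37 C in 15-point titration. Viability read in the same wells as ATP content by CellTiter-Glo luminescence, normalised to tetra-n-octylammonium bromide and DMSO controls.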

[8] = qHTS assay to identify small molecule agonists of the AP-1 signaling pathway (AID 1159526; calls by dose curve)
[9] = qHTS assay to identify small molecule agonists of the RXR signaling pathway - cell viability counter screen (AID 1159529)
How it was run: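 Tox21 10K compounds were tested for cytotoxicity against GeneBLAzer RXR-alpha HEK 293T cells grown in 2% charcoal-stripped FBS. Exposure lasted 16 hr at 37 C, 5% CO2; viability read by CellTiter-Glo luminescence.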

[10] = qHTS assay to identify small molecule antagonists of the retinoid acid receptor (RAR) signaling pathway - cell viability counter screen (AID 1159551); also: nearly all actives have a fitted effect of over 35% in size
How it was run: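 Luminescent ATP quantitation (CellTiter-Glo) gave cell viability in C3RL4 cells exposed to test chemicals for 6 h at 37 C alongside 1 uM final retinol.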

[11] = qHTS assay to identify small molecule antagonists of the retinoic acid receptor (RAR) signaling pathway (AID 1159552; also: nearly all actives have a fitted effect of over 50% in size)
How it was run: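 Overnight-plated C3RL4 reporter cells get compound, then retinol to 1 uM final; plates sit 6 hr at 37 C, 5% CO2. A luciferase reagent is added and light output recorded after 30 min at room temperature.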

[12] = target: Luciferin 4-monooxygenase (Photinus pyralis) (UniProt P08659); assay: qHTS assay to identify small molecule inhibitors of firefly luciferase (AID 1224835); also: series mostly up to about 120 µM; nearly all actives have a fitted effect of over 25% in size
How it was run: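 Biochemical qHTS: compounds run as interplate titrations against purified firefly enzyme, with D-luciferin and ATP each at its KM concentration. Light output recorded by CCD imaging.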

[13] = qHTS assay to identify small molecule agonists of the constitutive androstane receptor (CAR) signaling pathway - cell viability counter screen (AID 1224836); also: series mostly up to about 92 µM; nearly all actives have a fitted effect of over 45% in size
How it was run: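 Fluorescence from CellTiter-Fluor indicates live cells after 23 h exposure. The human hepatoma line expresses hCAR and a CYP2B6-2.2kb reporter. Incubation medium contains 0.75 uM PK11195 (final).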

[14] = qHTS assay to identify small molecule antagonists of the constitutive androstane receptor (CAR) signaling pathway - cell viability counter screen (AID 1224837); also: series mostly up to about 92 µM; nearly all actives have a fitted effect of over 45% in size
How it was run: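 HepG2-CYP2B6-hCAR cells, 2500/well, 4 hr pre-incubation; compound titration, 15 conc.; CITCO 50 nM final; 23 hr, 37 C/5% CO2; CellTiter-Fluor, fluorescence intensity.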

[15] = qHTS assay to identify small molecule antagonists of the estrogen related receptor signaling pathway with the pleiotropic PPARgamma coactivator (PGC) from Tox21 10K library - cell viability counter screen (AID 1224840; active = well fitted cell-killing curve with a large enough effect in the repeat runs, not every such curve was filed as active; also: nearly all actives have a fitted effect of over 40% in size)
How it was run: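 PGC/ERR cells, 2,000/well; 6 h pre-incubation 37 C/5% CO2; cpd in DMSO via pin tool; 17.5 h 37 C; CellTiter-Fluor, 30 min; fluorescence.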

[16] = qHTS assay to identify small molecule agonists of the retinoic acid receptor (RAR) signaling pathway (AID 1159553)
How it was run: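 Luminescence from a RARE-driven luciferase reporter in C3RL4 cells served as the read-out, measured after 30 min with detection reagent at room temperature. Compounds in DMSO were applied for 6 hr at 37 C following overnight seeding.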

[17] = qHTS assay to identify small molecule antagonists of the estrogen related receptor (ERR) signaling pathway from Tox21 library - cell viability counter screen (AID 1224834); also: nearly all actives have a fitted effect of over 30% in size
How it was run: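 Fluorescence from CellTiter-Fluor gives the viability read-out, taken 30 min after reagent addition. Before that, ERR cells seeded 6 h earlier were incubated with compounds for 17.5 h at 37 C.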

[18] = target: Nuclear receptor subfamily 1 group I member 3 (Homo sapiens) (UniProt Q14994); assay: qHTS assay to identify small molecule antagonists of the constitutive androstane receptor (CAR) signaling pathway (AID 1224838);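 also: HepG2 cells stably expressing hCAR with CYP2B6 luciferase reporter stimulated by CITCO; nearly all actives have a fitted effect of over 40% in size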
How it was run: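 HepG2-CYP2B6-hCAR cells; 4 h pre-incubation; cpd (15 conc) + CITCO 50 nM final; 24 h, 37 C/5% CO2; ONE-Glo, luminescence.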

[19] = target: Nuclear receptor subfamily 1 group I member 3 (Homo sapiens) (UniProt Q14994); assay: qHTS assay to identify small molecule agonists of the constitutive androstane receptor (CAR) signaling pathway (AID 1224839);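 also: HepG2 cells stably carrying human CAR and a CYP2B6 luciferase reporter; series mostly up to about 92 µM; nearly all actives have a fitted effect of over 15% in size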
How it was run: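 Stable hCAR/CYP2B6-2.2kb HepG2 line in DMEM with 10% FBS; compounds (15 concentrations) and 0.75 uM PK11195 final, 24 h at 37 C/5% CO2, then ONE-Glo luminescence after 30 min.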

Measured: Potency

Chain of Nuclear receptor subfamily 1 group I member 3 (Homo sapiens) (Q14994 whole entry, looked up): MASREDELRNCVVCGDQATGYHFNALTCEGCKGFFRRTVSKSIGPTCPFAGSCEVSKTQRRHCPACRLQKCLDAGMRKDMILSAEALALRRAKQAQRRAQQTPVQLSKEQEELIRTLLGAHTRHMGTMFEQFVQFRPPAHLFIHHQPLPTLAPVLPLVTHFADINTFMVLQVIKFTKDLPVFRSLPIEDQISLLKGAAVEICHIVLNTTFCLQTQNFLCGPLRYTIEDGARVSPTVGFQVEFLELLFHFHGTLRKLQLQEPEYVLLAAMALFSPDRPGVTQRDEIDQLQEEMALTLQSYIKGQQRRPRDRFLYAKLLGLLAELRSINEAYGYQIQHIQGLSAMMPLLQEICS
Chain of Luciferin 4-monooxygenase (Photinus pyralis) (P08659 whole entry, looked up): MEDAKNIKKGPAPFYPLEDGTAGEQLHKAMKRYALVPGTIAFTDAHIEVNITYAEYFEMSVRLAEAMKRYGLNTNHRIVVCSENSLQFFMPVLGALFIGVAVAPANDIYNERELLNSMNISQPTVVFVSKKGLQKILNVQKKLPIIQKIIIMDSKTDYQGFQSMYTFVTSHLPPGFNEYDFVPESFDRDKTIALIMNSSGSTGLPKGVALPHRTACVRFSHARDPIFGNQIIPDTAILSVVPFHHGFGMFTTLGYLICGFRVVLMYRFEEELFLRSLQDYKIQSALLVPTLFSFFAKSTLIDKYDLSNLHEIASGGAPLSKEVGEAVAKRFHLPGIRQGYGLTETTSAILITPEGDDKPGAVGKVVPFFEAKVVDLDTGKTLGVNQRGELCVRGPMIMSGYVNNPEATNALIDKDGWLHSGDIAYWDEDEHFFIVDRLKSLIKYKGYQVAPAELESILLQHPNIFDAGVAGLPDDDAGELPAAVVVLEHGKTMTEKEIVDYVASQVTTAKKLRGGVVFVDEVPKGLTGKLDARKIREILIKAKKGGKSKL

COC(=O)c1ccc(C(=O)O)cc1
not listed: [16] | [17] | [18] | [19]
inactive: all other assays above

N#Cc1cc(NC(=O)C(=O)O)c(Cl)c(NC(=O)C(=O)O)c1
not listed: [1] | [18] | [19]
inactive: all other assays above

CC(=O)OC1CCC(C(C)(C)C)CC1 (stereo unspecified)
inactive: all assays above

C=CC(=O)CC
not listed: [11] | [18] | [19]
inactive: all other assays above

CC(=O)SC[C@@H](C)C(=O)N1CCC[C@H]1C(=O)N[C@@H](Cc1ccccc1)C(=O)O
not listed: [18] | [19]
inactive: all other assays above

COc1cc(C(=O)NC2CCCNC2)cc(OC)c1OC (stereo unspecified)
not listed: [11] | [13] | [17]
inactive: all other assays above

COCc1nnc(-c2ccc[n+]([O-])c2)n1-c1c(Cl)c(Cl)cc2[nH]c(=O)c(=O)[nH]c12
not listed: [11] | [18] | [19]
inactive: all other assays above

CCCCC(CC)COC(=O)CC#N (stereo unspecified)
not listed: [13] | [18] | [19]
inactive: all other assays above
